# Assay results published in PubChem BioAssay AID1508601 (ICCB-Longwood Screening Facility, Harvard Medical School, 2020).
# Screen size: about 5,700 compounds; about 85 (1%) were called active. The sample holds actives, similar compounds and a random draw of the others, so the mix is not that of the screen. Rule as the data show it: active = p53-positive nuclei above about 36% (passing the limit was not always enough); inactive = the rest.
# Legend:
# [1] = nuclear p53 accumulation, HPV+ cells – imaging, p53-positive nuclei imaging, 24 h, 48 h (AID 1508601); settings: 24/48 h
# [2] = target: Cellular tumor antigen p53 (Homo sapiens) (UniProt P04637); experiment: as above; settings: 24/48 h, stronger effect = higher value
# [3] = measured here: cell number at 24 h, Library stock concentration: 10 mM
# [4] = measured here: cell number at 48 h, Library stock concentration: 10 mM
# [5] = Library stock concentration: 10 mM
# [6] = measured here: p53 positive nuclei at 24 h, Library stock concentration: 10 mM
# [7] = measured here: cell number at 24 h, concentration not given here
# [8] = measured here: cell number at 48 h, concentration not given here
# [9] = measured here: p53 positive nuclei at 24 h, concentration not given here
# [10] = measured here: cell number at 24 h, Library stock concentration: 80 uM
# [11] = measured here: cell number at 24 h, Library stock concentration: 400 uM
# [12] = measured here: cell number at 24 h, Library stock concentration: 2 mM
# [13] = measured here: cell number at 48 h, Library stock concentration: 80 uM
# [14] = measured here: cell number at 48 h, Library stock concentration: 400 uM
# [15] = measured here: cell number at 48 h, Library stock concentration: 2 mM
# [16] = Library stock concentration: 80 uM
# [17] = Library stock concentration: 400 uM
# [18] = Library stock concentration: 2 mM
# [19] = measured here: p53 positive nuclei at 24 h, Library stock concentration: 80 uM
# [20] = measured here: p53 positive nuclei at 24 h, Library stock concentration: 400 uM
# [21] = measured here: p53 positive nuclei at 24 h, Library stock concentration: 2 mM
# Cellular tumor antigen p53 (Homo sapiens), sequence (P04637 whole entry, looked up): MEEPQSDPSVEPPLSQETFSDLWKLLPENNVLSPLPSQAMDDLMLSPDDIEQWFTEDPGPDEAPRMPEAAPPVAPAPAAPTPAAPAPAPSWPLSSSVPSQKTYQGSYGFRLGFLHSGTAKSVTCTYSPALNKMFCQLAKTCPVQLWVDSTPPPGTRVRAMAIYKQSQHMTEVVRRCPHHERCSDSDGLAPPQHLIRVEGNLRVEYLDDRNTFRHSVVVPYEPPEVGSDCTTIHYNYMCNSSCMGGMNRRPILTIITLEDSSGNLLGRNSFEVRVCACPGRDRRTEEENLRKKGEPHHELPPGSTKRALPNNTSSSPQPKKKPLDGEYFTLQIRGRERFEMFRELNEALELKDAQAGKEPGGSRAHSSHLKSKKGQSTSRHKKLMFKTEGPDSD
structure (smiles),measurement,setting,value
CC(=O)NC(CSC(=S)NSc1ccc(SNC(=S)SCC(NC(C)=O)C(=O)O)cc1)C(=O)O (stereo not given),"nuclei count, normalised","[1]; measured here: cell number at 24 h, Library stock concentration: 500 nM",115%
same,"nuclei count, normalised","[1]; measured here: cell number at 24 h, Library stock concentration: 1.5 uM",108%
same,"nuclei count, normalised","[1]; measured here: cell number at 24 h, Library stock concentration: 4.6 uM",110%
same,"nuclei count, normalised","[1]; measured here: cell number at 24 h, Library stock concentration: 13.7 uM",114%
same,"nuclei count, normalised","[1]; measured here: cell number at 24 h, Library stock concentration: 41 uM",121%
same,"nuclei count, normalised","[1]; measured here: cell number at 24 h, Library stock concentration: 123 uM",119%
same,"nuclei count, normalised","[1]; measured here: cell number at 24 h, Library stock concentration: 370 uM",107%
same,"nuclei count, normalised","[1]; measured here: cell number at 24 h, Library stock concentration: 1.111 mM",105%
same,"nuclei count, normalised","[1]; measured here: cell number at 24 h, Library stock concentration: 3.333 mM",89.8%
same,"nuclei count, normalised",[1]; [3],64.7%
same,"nuclei count, normalised","[1]; measured here: cell number at 48 h, Library stock concentration: 500 nM",111%
same,"nuclei count, normalised","[1]; measured here: cell number at 48 h, Library stock concentration: 1.5 uM",111%
same,"nuclei count, normalised","[1]; measured here: cell number at 48 h, Library stock concentration: 4.6 uM",109%
same,"nuclei count, normalised","[1]; measured here: cell number at 48 h, Library stock concentration: 13.7 uM",109%
same,"nuclei count, normalised","[1]; measured here: cell number at 48 h, Library stock concentration: 41 uM",108%
same,"nuclei count, normalised","[1]; measured here: cell number at 48 h, Library stock concentration: 123 uM",108%
same,"nuclei count, normalised","[1]; measured here: cell number at 48 h, Library stock concentration: 370 uM",106%
same,"nuclei count, normalised","[1]; measured here: cell number at 48 h, Library stock concentration: 1.111 mM",105%
same,"nuclei count, normalised","[1]; measured here: cell number at 48 h, Library stock concentration: 3.333 mM",95.8%
same,"nuclei count, normalised",[1]; [4],68.4%
same,"p53-positive nuclei, normalised",[2]; Library stock concentration: 500 nM,-0.0484% (inactive)
same,"p53-positive nuclei, normalised",[2]; Library stock concentration: 1.5 uM,-0.0573% (inactive)
same,"p53-positive nuclei, normalised",[2]; Library stock concentration: 4.6 uM,0.0306% (inactive)
same,"p53-positive nuclei, normalised",[2]; Library stock concentration: 13.7 uM,-0.0501% (inactive)
same,"p53-positive nuclei, normalised",[2]; Library stock concentration: 41 uM,-0.00296% (inactive)
same,"p53-positive nuclei, normalised",[2]; Library stock concentration: 123 uM,-0.123% (inactive)
same,"p53-positive nuclei, normalised",[2]; Library stock concentration: 370 uM,-0.0406% (inactive)
same,"p53-positive nuclei, normalised",[2]; Library stock concentration: 1.111 mM,0.162% (inactive)
same,"p53-positive nuclei, normalised",[2]; Library stock concentration: 3.333 mM,-0.108% (inactive)
same,"p53-positive nuclei, normalised",[2]; [5],6.19% (inactive)
same,"p53-positive nuclei, normalised","[2]; measured here: p53 positive nuclei at 24 h, Library stock concentration: 500 nM",-0.173%
same,"p53-positive nuclei, normalised","[2]; measured here: p53 positive nuclei at 24 h, Library stock concentration: 1.5 uM",-0.118%
same,"p53-positive nuclei, normalised","[2]; measured here: p53 positive nuclei at 24 h, Library stock concentration: 4.6 uM",-0.113%
same,"p53-positive nuclei, normalised","[2]; measured here: p53 positive nuclei at 24 h, Library stock concentration: 13.7 uM",-0.173%
same,"p53-positive nuclei, normalised","[2]; measured here: p53 positive nuclei at 24 h, Library stock concentration: 41 uM",-0.0102%
same,"p53-positive nuclei, normalised","[2]; measured here: p53 positive nuclei at 24 h, Library stock concentration: 123 uM",-0.173%
same,"p53-positive nuclei, normalised","[2]; measured here: p53 positive nuclei at 24 h, Library stock concentration: 370 uM",-0.0536%
same,"p53-positive nuclei, normalised","[2]; measured here: p53 positive nuclei at 24 h, Library stock concentration: 1.111 mM",0.0142%
same,"p53-positive nuclei, normalised","[2]; measured here: p53 positive nuclei at 24 h, Library stock concentration: 3.333 mM",-0.0287%
same,"p53-positive nuclei, normalised",[2]; [6],16%
COc1cccc2ccc(-c3ccc(C(=O)N(C)C)cc3)nc12,"nuclei count, normalised",[1]; [7],97.5%
same,"nuclei count, normalised",[1]; [8],101%
same,"p53-positive nuclei, normalised",[2]; concentration not given here,0.00257% (inactive)
same,"p53-positive nuclei, normalised",[2]; [9],0.1%
c1ccc(C(OC2CCN(CCCc3nn[nH]n3)CC2)c2ccccc2)cc1,"nuclei count, normalised",[1]; [7],101%
same,"nuclei count, normalised",[1]; [8],102%
same,"p53-positive nuclei, normalised",[2]; concentration not given here,0.0542% (inactive)
same,"p53-positive nuclei, normalised",[2]; [9],0.308%
COc1ccc(-c2ccc3ncc4c(c3c2)n(-c2ccc(N3CCNCC3)c(C(F)(F)F)c2)c(=O)n4C)cn1,"nuclei count, normalised",[1]; [10],74.5%
same,"nuclei count, normalised",[1]; [11],49.8%
same,"nuclei count, normalised",[1]; [12],37.4%
same,"nuclei count, normalised","[1]; measured here: cell number at 24 h, Library stock concentration: 3.33 mM",46.3%
same,"nuclei count, normalised",[1]; [3],49.1%
same,"nuclei count, normalised",[1]; [13],70.7%
same,"nuclei count, normalised",[1]; [14],39.8%
same,"nuclei count, normalised",[1]; [15],21%
same,"nuclei count, normalised","[1]; measured here: cell number at 48 h, Library stock concentration: 3.33 mM",37.9%
same,"nuclei count, normalised",[1]; [4],37.2%
same,"p53-positive nuclei, normalised",[2]; [16],0.085% (inactive)
same,"p53-positive nuclei, normalised",[2]; [17],22.1% (inactive)
same,"p53-positive nuclei, normalised",[2]; [18],53.3% (active)
same,"p53-positive nuclei, normalised",[2]; Library stock concentration: 3.33 mM,2.2% (inactive)
same,"p53-positive nuclei, normalised",[2]; [5],-0.138% (inactive)
same,"p53-positive nuclei, normalised",[2]; [19],0.126%
same,"p53-positive nuclei, normalised",[2]; [20],1.06%
same,"p53-positive nuclei, normalised",[2]; [21],14.2%
same,"p53-positive nuclei, normalised","[2]; measured here: p53 positive nuclei at 24 h, Library stock concentration: 3.33 mM",3.51%
same,"p53-positive nuclei, normalised",[2]; [6],-0.0446%
COc1cc(OC)cc(-c2ccc3ncc4ccc(=O)n(-c5ccc(N6CCNCC6)c(C(F)(F)F)c5)c4c3c2)c1,"nuclei count, normalised",[1]; [10],106%
same,"nuclei count, normalised",[1]; [11],104%
same,"nuclei count, normalised",[1]; [12],101%
same,"nuclei count, normalised",[1]; [3],45.6%
same,"nuclei count, normalised",[1]; [13],111%
same,"nuclei count, normalised",[1]; [14],107%
same,"nuclei count, normalised",[1]; [15],103%
same,"nuclei count, normalised",[1]; [4],30.1%
same,"p53-positive nuclei, normalised",[2]; [16],0.103% (inactive)
same,"p53-positive nuclei, normalised",[2]; [17],0.257% (inactive)
same,"p53-positive nuclei, normalised",[2]; [18],-0.11% (inactive)
same,"p53-positive nuclei, normalised",[2]; [5],10.5% (inactive)
same,"p53-positive nuclei, normalised",[2]; [19],-0.0535%
same,"p53-positive nuclei, normalised",[2]; [20],0.233%
same,"p53-positive nuclei, normalised",[2]; [21],0.0288%
same,"p53-positive nuclei, normalised",[2]; [6],11.7%
CCC(=O)N1CCN(c2ccc(-n3c(=O)ccc4cnc5ccc(-c6cnc7ccccc7c6)cc5c43)cc2C(F)(F)F)CC1,"nuclei count, normalised",[1]; [10],68.5%
same,"nuclei count, normalised",[1]; [11],59.7%
same,"nuclei count, normalised",[1]; [12],55.8%
same,"nuclei count, normalised",[1]; [3],43.7%
same,"nuclei count, normalised",[1]; [13],64.8%
same,"nuclei count, normalised",[1]; [14],49%
same,"nuclei count, normalised",[1]; [15],36.2%
same,"nuclei count, normalised",[1]; [4],21.9%
same,"p53-positive nuclei, normalised",[2]; [16],-0.0521% (inactive)
same,"p53-positive nuclei, normalised",[2]; [17],-0.0367% (inactive)
same,"p53-positive nuclei, normalised",[2]; [18],0.993% (inactive)
same,"p53-positive nuclei, normalised",[2]; [5],11.8% (inactive)
same,"p53-positive nuclei, normalised",[2]; [19],0.45%
same,"p53-positive nuclei, normalised",[2]; [20],0.126%
same,"p53-positive nuclei, normalised",[2]; [21],0.287%
same,"p53-positive nuclei, normalised",[2]; [6],0.768%
